# This is one part of a sample in which the strongest signals are shown more often than they occur.
# B1: L-Selectin (Homo sapiens), P14151 (protein)
# chain: MIFPWKCQSTQRDLWNIFKLWGWTMLCCDFLAHHGTDCWTYHYSEKPMNWQRARRFCRDNYTDLVAIQNKAEIEYLEKTLPFSRSYYWIGIRKIGGIWTWVGTNKSLTEEAENWGDGEPNNKKNKEDCVEIYIKRNKDAGKWNDDACHKLKAALCYTASCQPWSCSGHGECVEIINNYTCNCDVGYYGPQCQFVIQCEPLEAPELGTMDCTHPLGNFSFSSQCAFSCSEGTNLTGIEETTCGPFGNWSSPEPTCQVIQCEPLSAPDLGIMNCSHPLASFSFTSACTFICSEGTELIGKKKTICESSGIWSNPSPICQKLDKSFSMIKEGDYNPLFIPVAVMVTAFSGLAFIIWLARRLKKGKKSKRSMNDPY
# Experiments:
# Assay in all cases: glycan array binding signal (z-score within array); higher = stronger binding
# Settings in all cases: glycan notation: IUPAC condensed, linker removed
# [1] = molecular target: Fuc(a1-2)Gal(b1-3)[Fuc(a1-4)]GlcNAc
# Procedure, shortened: (§1)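 Columns mapping to the same glycan were averaged after glycan names were converted to IUPAC-condensed notation. The data come from 3228 arrays in the Consortium for Functional Glycomics database, limited to those with an available protein sequence. Binding is reported as a within-array Z-score averaged across arrays of one protein sequence and across linkers.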
# [2] = molecular target: Fuc(a1-3)[Gal(b1-4)]Glc6S
# Procedure, shortened: as §1
# [3] = molecular target: Fuc(a1-3)[Gal(b1-4)]GlcNAc(b1-4)Gal(b1-4)[Fuc(a1-3)]GlcNAc
# Procedure, shortened: as §1
# [4] = molecular target: Fuc(a1-3)[Gal3S(b1-4)]Glc6S
# Procedure, shortened: as §1
# [5] = molecular target: Fuc(a1-3)[Gal3S(b1-4)]GlcNAc6S
# Procedure, shortened: as §1
# Gal(a1-6)Glc = molecular target: Gal(a1-6)Glc
# Procedure, shortened: as §1
# Gal(b1-3)Gal = molecular target: Gal(b1-3)Gal
# Procedure, shortened: as §1
# Gal(b1-4)Glc6S = molecular target: Gal(b1-4)Glc6S
# Procedure, shortened: as §1
# [6] = molecular target: Gal(b1-4)GlcNAc(b1-3)Gal(b1-4)[Fuc(a1-3)]GlcNAc(b1-3)Gal(b1-4)[Fuc(a1-3)]GlcNAc
# Procedure, shortened: as §1
# [7] = molecular target: Gal(b1-4)GlcNAc(b1-6)Gal(b1-4)GlcNAc
# Procedure, shortened: as §1
# Gal3S(b1-3)GlcNAc = molecular target: Gal3S(b1-3)GlcNAc
# Procedure, shortened: as §1
# [8] = molecular target: Gal3S(b1-3)[Fuc(a1-4)]GlcNAc
# Procedure, shortened: as §1
# Gal3S6S(b1-4)GlcNAc6S = molecular target: Gal3S6S(b1-4)GlcNAc6S
# Procedure, shortened: as §1
# Gal6S(b1-4)GlcNAc = molecular target: Gal6S(b1-4)GlcNAc
# Procedure, shortened: as §1
# [9] = molecular target: GlcNAc(b1-4)Gal(b1-4)GlcNAc
# Procedure, shortened: as §1
# [10] = molecular target: Man(a1-2)Man(a1-3)[Man(a1-6)]Man(a1-6)[Man(a1-2)Man(a1-3)]Man(b1-4)GlcNAc(b1-4)GlcNAc
# Procedure, shortened: as §1
# [11] = molecular target: Man(a1-3)[Man(a1-6)]Man(a1-6)[Man(a1-3)]Man
# Procedure, shortened: as §1
# [12] = molecular target: Man(a1-3)[Man(a1-6)]Man(b1-4)GlcNAc(b1-4)GlcNAc
# Procedure, shortened: as §1
# [13] = molecular target: Neu5Ac(a2-3)Gal(b1-3)GalNAc
# Procedure, shortened: as §1
# [14] = molecular target: Neu5Ac(a2-3)Gal(b1-3)GalNAc(b1-3)Gal(b1-4)GlcNAc
# Procedure, shortened: as §1
# [15] = molecular target: Neu5Ac(a2-3)Gal(b1-3)GlcNAc
# Procedure, shortened: as §1
# [16] = molecular target: Neu5Ac(a2-3)Gal(b1-3)[Neu5Ac(a2-3)Gal(b1-4)]GlcNAc
# Procedure, shortened: as §1
# [17] = molecular target: Neu5Ac(a2-3)Gal(b1-4)GlcNAc(b1-3)Gal(b1-4)GlcNAc
# Procedure, shortened: as §1
# [18] = molecular target: Neu5Ac(a2-3)Gal(b1-4)[Fuc(a1-3)]GlcNAc6S
# Procedure, shortened: as §1
# [19] = molecular target: Neu5Ac(a2-3)Gal6S(b1-4)[Fuc(a1-3)]GlcNAc
# Procedure, shortened: as §1
# [20] = molecular target: Neu5Ac(a2-3)[GalNAc(b1-4)]Gal(b1-4)Glc
# Procedure, shortened: as §1
# [21] = molecular target: Neu5Ac(a2-8)Neu5Ac(a2-8)Neu5Ac(a2-3)[GalNAc(b1-4)]Gal(b1-4)Glc
# Procedure, shortened: as §1
# [22] = molecular target: Neu5Ac9Ac(a2-6)Gal(b1-4)GlcNAc
# Procedure, shortened: as §1
binder,measurement,setting,value
B1,glycan array binding signal (z-score),[1],-0.36
same,glycan array binding signal (z-score),[2],0.137
same,glycan array binding signal (z-score),[3],-0.145
same,glycan array binding signal (z-score),[4],6.9
same,glycan array binding signal (z-score),[5],8.15
same,glycan array binding signal (z-score),Gal(a1-6)Glc,0.48
same,glycan array binding signal (z-score),Gal(b1-3)Gal,-0.315
same,glycan array binding signal (z-score),Gal(b1-4)Glc6S,0.942
same,glycan array binding signal (z-score),[6],-0.38
same,glycan array binding signal (z-score),[7],-0.336
same,glycan array binding signal (z-score),Gal3S(b1-3)GlcNAc,-0.333
same,glycan array binding signal (z-score),[8],3.08
same,glycan array binding signal (z-score),Gal3S6S(b1-4)GlcNAc6S,4.59
same,glycan array binding signal (z-score),Gal6S(b1-4)GlcNAc,-0.078
same,glycan array binding signal (z-score),[9],0.119
same,glycan array binding signal (z-score),[10],-0.024
same,glycan array binding signal (z-score),[11],-0.198
same,glycan array binding signal (z-score),[12],-0.246
same,glycan array binding signal (z-score),[13],0.005
same,glycan array binding signal (z-score),[14],-0.116
same,glycan array binding signal (z-score),[15],-0.147
same,glycan array binding signal (z-score),[16],-0.044
same,glycan array binding signal (z-score),[17],-0.338
same,glycan array binding signal (z-score),[18],9.18
same,glycan array binding signal (z-score),[19],-0.028
same,glycan array binding signal (z-score),[20],-0.363
same,glycan array binding signal (z-score),[21],-0.314
same,glycan array binding signal (z-score),[22],0.073
